The list is not random: actives were taken first. Their share in the collection is about 21%.
Pf growth 48h – P. falciparum growth inhibition at 48 hours (one generation) | P. falciparum luciferase growth in erythrocytes, 48 h | Potency, µM (titrated, usually from 28.7 µM), for the others: top-dose activity change, negative = inhibition, usual class: inhibitors | hit rate 5.9% among 310,000 | AID 504832; active = well fitted inhibition curve with a large enough effect; inconclusive = small, poorly fitted or top-dose-only effect, or another doubt; inactive = no such curve, though single readings can be large or run the other way; note: potency is the fitted concentration of half-maximal effect; % is set by controls: 0 for no effect and ±100 for the full control effect
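Compounds are pin-transferred into medium, infected erythrocytes (2% hematocrit, 0.1% parasitemia final) are added, and plates sit one parasite generation at 37 C in 5% CO2. Detection reagent is then added and luminescence measured.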
NS1 inh – influenza NS1 inhibition; hit rate 0.4% among 270,000; AID 2326; Potency, µM (highest dose often 46.1 µM), for inactives: at the highest dose activity, positive = more growth; note: potency is the fitted concentration of half-maximal effect; actives are rising curves; nearly all actives have a fitted effect of over 50% in size
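OD600 was taken as the measure of yeast growth restored by compound in an NS1-expressing S. cerevisiae strain. Cells had been washed out of glucose medium and diluted 1:100 into galactose -URA medium, pH 6.0.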
Pf growth 96h – P. falciparum growth inhibition at 96 hour, primary screen for plastid delayed-death inhibitors | hit rate 6.9% among 320,000 | Potency, µM (highest dose often 28.7 µM), inactives show at the top dose activity change, negative = inhibition, most hits filed as inhibitors | P. falciparum luciferase reporter growth, 96 h; active = well fitted inhibition curve with a large enough effect; inconclusive = small, poorly fitted or top-dose-only effect, or another doubt; inactive = no such curve, though single readings can be large or run the other way; note: potency is the fitted concentration of half-maximal effect; % is set by controls: 0 for no effect and ±100 for the full control effect
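P. falciparum expressing integrated firefly luciferase, in erythrocytes at 2% hematocrit, 0.05% parasitemia, incubated with compounds 96 h at 37 C, 5% CO2. Growth inhibition read as loss of luminescence; two-generation exposure targets delayed-death apicoplast inhibitors.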
Cycloheximide cs – counter-screen hit for Shiga toxin inhibitors, cycloheximide | cell reporter, cycloheximide protein synthesis inhibition counterscreen | max response, % | hit rate 12% among 300,000 | AID 2314; in the data active = max response mostly above about 13%, no sharp cut-off; inactive = mostly below about 14%; note: read at 38.3 µM for the half of the compounds with a filed dose; 0% is about no effect
SARS PLP yeast – SARS-CoV PLP inhibition in yeast | S. cerevisiae expressing SARS-CoV PLpro, growth rescue | Potency, µM (doses to about 32.9 µM), without a hit: at the top dose activity, positive = growth rescue, most hits filed as activators | hit rate 0.19% among 330,000; note: potency is the fitted concentration of half-maximal effect; 0% is about no effect; nearly all actives have a fitted effect of over 55% in size
Shiga inhibitor – Shiga toxin inhibition. Vero cells, Shiga toxin protein synthesis inhibition reporter. inhibition, % at 38.7 µM. hit rate 9.2% among 290,000; in the data active = inhibition mostly above about 28%, no sharp cut-off; inactive = mostly below about 43%; note: 0% is about no effect
An asterisk follows results filed as active; u = inconclusive; x = not tested or not shown; [ ] = remark or other dose. Unless noted, calls come from the whole dose curve.

SMILES	Pf growth 48h	NS1 inh	Pf growth 96h	Cycloheximide cs	SARS PLP yeast	Shiga inhibitor
N#Cc1cccc(S(=O)(=O)NNC(=O)C23CC4CC(CC(C4)C2)C3)c1	x	x	x	x	-8%	x
Cc1cccc(NC(=O)c2ccc(NCCO)c([N+](=O)[O-])c2)n1	76%	-3%	184%	30*	3%	53*
O=c1[nH]c(C2CCN(S(=O)(=O)/C=C/c3ccccc3)CC2)nc2c1nnn2Cc1ccccc1	4.7µM*	18%	-69%	-3	0%	-12
CN(C)c1ccc(C(CNC(=O)Cc2cccc3ccccc23)N(C)C)cc1 (stereo not given)	5%	-8%	28%	-3	-13%	-6
Cc1ccc(-c2c(C(=O)N/N=C/C3CC=CCC3)nnn2-c2nonc2N)cc1 (stereo not given)	u	20%	9.3µM*	-7	-3%	-5
CC(=O)Nc1nnc(SCc2ccc(C(=O)Nc3ccccc3F)cc2)s1	u	x	u	17	-2%	31
Cc1ccc(-c2nnc(Nc3ccccc3)c3ccccc23)cc1S(=O)(=O)NCC1CCCO1 (stereo not given)	4.1µM*	6%	u	-2	-1%	-5
COc1ccc(C(=O)N2CCc3cc(OC)c(OC)cc3C2c2cccc([N+](=O)[O-])c2)cc1OC (stereo not given)	13µM*	0%	u	5	7%	-2
CC(/C=N/NC(=O)c1ccccc1F)=C\c1ccccc1	46%	-15%	21%	47*	-11%	107*
Cc1cc(C)cc(OC(C)C(=O)Nc2ccc(S(=O)(=O)Nc3cc(C)nc(C)n3)cc2)c1 (stereo not given)	1%	-9%	13µM*	-2	-12%	-2
Cc1ccc(-c2noc(CSc3nc(N)cc(N)n3)n2)cc1	250%	9%	-24%	53*	-7%	87*
COc1ccc(/C=N/NC(=O)c2c(C)nc3ccccn23)cc1[N+](=O)[O-]	u	-5%	29%	8	1%	21
Cc1cccc(N(Cc2ccccc2)C(=O)CN2C(=O)NC3(CCCC3)C2=O)c1	u	x	u	x	-2%	x
S=c1[nH]c(-c2ccccc2)cn1/N=C/c1ccccc1Br	u	x	u	27*	-4%	35
COc1ccc(OCCSc2nnc(-c3ccoc3C)n2C)cc1	8.3µM*	-13%	u	0	-2%	7
CCCn1c(NC(=O)C2COc3ccccc3O2)nc2ccccc21 (stereo not given)	9.3µM*	2%	u	-2	1%	-5
COc1ccc(O)c(CN2CCC(n3nccc3NC(=O)c3ccccc3Cl)CC2)c1	u	6%	-22%	7	-1%	-8
O=C(Nc1ccccc1-c1ccccc1)C(c1ccccc1)c1ccccc1	u	5%	1.7µM*	1	5%	-5
COc1ccccc1NC(=O)Cn1cc(C#N)c2ccccc21	x	-3%	-100%	-2	7%	-17
Cc1ccc(C(=O)n2c(-c3ccccc3)cnc2SCC(=O)Nc2ccccc2)cc1	71%	-1%	253%	15*	12%	-3
COc1ccc(CNC(=O)N2CCN(c3ccccc3)CC2)cc1	28%	8%	20%	1	-5%	-4
CCSc1nc2c(c(=O)[nH]1)C(c1ccncc1)C(C(=O)OC(C)C)=C(C)N2 (stereo not given)	u	-21%	10µM*	-4	4%	-21
CCCOC(=O)c1ccc(Oc2cn[nH]c2-c2ccc(OCC)cc2O)cc1	4.7µM*	-166%	x	-2	-18%	24
O=C1C2C(c3ccccc3)CC=CC2C(c2cccc([N+](=O)[O-])c2)N1Cc1ccccc1 (stereo not given)	x	x	x	-1	x	3
Cc1sc(NC(=O)c2ccco2)nc1-c1ccc2c(c1)CC(C)N2C(=O)C1CC1 (stereo not given)	u	-2%	5%	31*	-2%	175*
SMILES	Pf growth 48h	NS1 inh	Pf growth 96h	Cycloheximide cs	SARS PLP yeast	Shiga inhibitor
CC(CN1CCOCC1)C(=O)O (stereo not given)	-25%	1%	9.3µM*	-3	-11%	-4
CCOc1cc(/C=N/Nc2ncnc(Cl)c2N)ccc1O	36%	-4%	46%	35*	-14%	57*
Cc1cc2c(=O)n(C)c(SCC(=O)Nc3ccccc3)nc2s1	u	7%	38%	22*	-4%	55*
COc1ccc(C(=O)Nc2cc(OC)c(Cl)cc2Cl)cc1	100%	x	84%	17	-1%	29
CC1(C)Cc2c(sc(NC(=O)C3CC(Cl)=CCC3C(=O)O)c2C#N)CO1 (stereo not given)	u	4%	30%	-2	1%	-8
Cc1ccc(C(=O)OCC(=O)N(C)C2CCS(=O)(=O)C2)cc1S(=O)(=O)N1CCCCC1 (stereo not given)	6%	x	11%	x	5%	x
CN(CC(=O)Nc1cccc(F)c1)C(=O)c1ccc(COc2ccccc2)o1	u	x	u	x	-2%	x
COc1ccc(-c2cc(C(=O)Nc3cccnc3Cl)no2)cc1OC	11%	-4%	u	-2	1%	1
C/C(Cc1ccccc1)=N\NC(=O)CNC(=O)Cc1ccc(Cl)cc1	7%	-5%	32%	-2	-1%	8
COc1ccc(C(CNC(=O)c2ccc(NS(=O)(=O)c3cccc([N+](=O)[O-])c3)cc2)N2CCOCC2)cc1 (stereo not given)	u	-39%	u	-2	2%	14
COc1ccc(OC)c(C(c2nnnn2C2CCCC2)N2CCc3ccccc3C2)c1 (stereo not given)	2.9µM*	-60%	24%	3	-28%	18
CCN(CC)c1ccc(NC(=O)c2cccc(OC)c2)c(C)c1	4%	-6%	148%	17*	-1%	25
Cc1ccc(N=Cc2cc(Cc3ccccc3Cl)cc([N+](=O)[O-])c2O)c(O)c1	45%	x	-20%	31*	-18%	55
COc1ccc(COc2cccc(C=O)c2)cc1	133%	x	128%	x	5%	x
O=c1c(Cl)c(N2CCOCC2)cnn1-c1nc2ccccc2[nH]1	234%	x	310%	24*	-2%	73*
COc1cc2c(cc1OC)C(COc1ccc(F)cc1)N(C(=O)c1ccco1)CC2 (stereo not given)	12µM*	-72%	u	13	-2%	17
Cc1cc2nc(-c3ccc(SCc4ccccn4)nc3)[nH]c2cc1C	u	x	16%	34*	-6%	98*
Cn1c(N)c(C(=O)CSc2n[nH]c(N)n2)c(=O)n(C)c1=O	38%	x	15%	x	-2%	x
COc1ccccc1/C=C1/SC(=O)N(CCC(=O)Nc2ccc(S(=O)(=O)Nc3nccs3)cc2)C1=O	-21%	16%	13µM*	-2	2%	-12
C/C(N)=C(/C#N)C(=O)COC(=O)c1ccccc1Oc1ccccc1	-14%	x	57%	3	1%	9
